Unmarked numbers belong to inactive results. Results filed as inconclusive are left out. The source made the active and inactive calls. Calls follow the shape of the dose curve; as a rule, active = well fitted activation curve with a large enough effect; inconclusive = small, poorly fitted or top-dose-only effect; inactive = flat fitted curve, though single readings scatter.

The first assay is described as follows: Cellular Toxicity (caspase-3) SK-N-SH (AID 661).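 Also: 0% = DMSO basal and 100% = 10 µM staurosporine.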 The conditions noted are these: SK-N-SH caspase-3 activation, qHTS, DMSO as zero, staurosporine as full; series mostly up to 91.7 µM. The method in brief: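 Human SK-N-SH neuroblastoma cells, 1500/well, were exposed to compounds for 16 hours at 37 °C. Caspase-Glo 3/7 luminescence was normalized to DMSO (basal) and 10 uM staurosporine (100%), and AC50 came from a Hill fit.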
For orientation: Quantitative high-throughput screening tests each substance at several concentrations.
For the compound `COc1ccc(OC)cc1`, the compound was classed as inactive.

Consider `Clc1cc(Cl)cc(Cl)c1`, for which the outcome was inactive.

As to `Cc1c(C(=O)O)cccc1[N+](=O)[O-]`, the call was inactive.

Turning to `CCCCCCCCCCCCC1CO1` (centres undefined), the call was inactive.

As for `COCCOC(=O)c1ccccc1C(=O)OCCOC`, the outcome was inactive.

Take `CCCCCCCCC`: the compound was called inactive.

A short description of the next assay: Cellular Toxicity (caspase-3) H-4-II-E (AID 663).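 Also: cells exposed to compound for 16 hr before readout.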 To be noted: H-4-II-E rat hepatoma, scaled: DMSO 0%, 100 µM tamoxifen 100%; at 92.2 µM (top of the series). In a few lines:
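Rat hepatoma H-4-II-E cells (1500/well) plated 5 hr, then exposed to compound titrations for 16 hr at 37 °C. Caspase-Glo 3/7 luminescence read after 20 min at RT; data normalized to DMSO and 100 uM tamoxifen, AC50 from Hill fits.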
Regarding `O=CNc1ccccc1`, the caspase-3 activation is 0.272%.

Take `Cc1ccc(C#N)cc1`: the caspase-3 activation was 0.0504%.

Take `CC(C)C=O`: the caspase-3 activation was 0.472%.

On to `CCCCCCC=O`, for which the caspase-3 activation was 1.06%.

As to `CN(C)c1cccc(O)c1`, the caspase-3 activation is 2.04%.

In the case of `O=C(O)c1ccc(Cl)cc1Cl`, the caspase-3 activation was 0.226%.

For `CCCC(Cl)CCCC(Cl)CCC(Cl)CCC(Cl)CCC(Cl)CCCC(Cl)CCC` (centres undefined), the caspase-3 activation is 0.272%.

Turning to `CNC(=O)c1ccccc1`, the caspase-3 activation is -1.03%.

For `ClCCl`, the caspase-3 activation was -0.724%.

Turning to `CC(=O)Nc1ccc(C)cc1`, the caspase-3 activation is 0.606%.

For `CC(C)(c1cc(Br)c(OCC(Br)CBr)c(Br)c1)c1cc(Br)c(OCC(Br)CBr)c(Br)c1` (centres undefined), the caspase-3 activation is 1.29%.

In the case of `CC(=O)Nc1ccc(N)cc1`, the caspase-3 activation was -0.322%.

For `Cc1ccccc1C(N)=O`, the caspase-3 activation was 1.38%.

Turning to `CC(=O)C1(C)CC2=C(CCCC2(C)C)CC1C` (centres undefined), the caspase-3 activation was 1.88%.

As to `CC(C=O)Cc1ccc(C(C)(C)C)cc1` (centres undefined), the caspase-3 activation is 0.297%.

In the case of `CCCCN(CCO)CCCC`, the caspase-3 activation is -0.761%.

As to `CC(O)CC(C)O` (centres undefined), the caspase-3 activation was 1.09%.

For the compound `OCCO`, the caspase-3 activation is -0.0515%.

As to `CC(=O)OC(C)=O`, the caspase-3 activation is -0.382%.

In the case of `NS(=O)(=O)O`, the caspase-3 activation is 1.83%.

As to `CCOC(=O)C(C)C(C)=O` (centres undefined), the caspase-3 activation is 0.941%.

On to `Cc1ccc(C)c([N+](=O)[O-])c1`, for which the caspase-3 activation is -0.213%.

Regarding `C=C(C)C(=O)OCCCCCCCCCC`, the caspase-3 activation was -0.285%.

Regarding `COC(=O)CCCC(=O)OC`, the caspase-3 activation was -0.182%.

With `c1ccc(Nc2ccccc2)cc1`, the caspase-3 activation is 0.361%.

With `O=C(O)c1cc(Cl)cc(Cl)c1`, the caspase-3 activation was -0.143%.

On to `CC/C=C1/OC(=O)c2ccccc21`, for which the caspase-3 activation is 0.49%.

Regarding `Cc1ccco1`, the caspase-3 activation is 1.57%.

`NCCCCCCN`: the caspase-3 activation is 1.31%.

On to `BrC/C=C/CBr`, for which the caspase-3 activation is 0.954%.

As for `CC(=C/C=C/C(C)=C/C=C/C=C(C)/C=C/C=C(C)/C=C/C(=O)O)/C=C/C(=O)O`, the caspase-3 activation was 0.467%.

With `CCOC(C)(C)C`, the caspase-3 activation was -0.707%.

Consider `O=C(O)c1cccc(Cl)c1Cl`, for which the caspase-3 activation is -0.64%.

Turning to `COc1ccc(OC)cc1`, the caspase-3 activation is -0.441%.

With `Clc1cc(Cl)cc(Cl)c1`, the caspase-3 activation was 0.838%.

On to `Cc1c(C(=O)O)cccc1[N+](=O)[O-]`, for which the caspase-3 activation was -0.261%.

Take `CCCCCCCCCCCCC1CO1` (centres undefined): the caspase-3 activation is 0.543%.

In the case of `COCCOC(=O)c1ccccc1C(=O)OCCOC`, the caspase-3 activation was 0.176%.

`CCCCCCCCC`: the caspase-3 activation is 0.863%.

The nature of a further assay: Cellular Toxicity (caspase-3) Hek293 (AID 664).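 Also: cells exposed to compound for 16 h at 37 °C before readout.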 To be noted: HEK293 caspase-3 activation, DMSO = 0%, 100 µM tamoxifen = 100%; at 92.2 µM (top of the series). The method in brief: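 HEK293 cells in complete medium treated 16 h at 37 °C, then Caspase-Glo 3/7 luminescence read after 20 min at room temperature. Normalized to DMSO and 100 uM tamoxifen; AC50 from Hill fit of concentration-response.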
Regarding `O=CNc1ccccc1`, the caspase-3 activation is 1.41%.

Take `Cc1ccc(C#N)cc1`: the caspase-3 activation is 0.103%.

On to `CC(C)C=O`, for which the caspase-3 activation is -1.91%.

Take `CCCCCCC=O`: the caspase-3 activation is -2.62%.

In the case of `CN(C)c1cccc(O)c1`, the caspase-3 activation was 0.706%.

Take `O=C(O)c1ccc(Cl)cc1Cl`: the caspase-3 activation is 2.7%.

With `CCCC(Cl)CCCC(Cl)CCC(Cl)CCC(Cl)CCC(Cl)CCCC(Cl)CCC` (centres undefined), the caspase-3 activation is -1.03%.

On to `CNC(=O)c1ccccc1`, for which the caspase-3 activation was -0.658%.

For the compound `ClCCl`, the caspase-3 activation is 1.14%.

In the case of `CC(=O)Nc1ccc(C)cc1`, the caspase-3 activation was 0.349%.

Consider `CC(C)(c1cc(Br)c(OCC(Br)CBr)c(Br)c1)c1cc(Br)c(OCC(Br)CBr)c(Br)c1` (centres undefined), for which the caspase-3 activation was 16.5%.

In the case of `CC(=O)Nc1ccc(N)cc1`, the caspase-3 activation is -0.0268%.

Regarding `Cc1ccccc1C(N)=O`, the caspase-3 activation was 3.64%.

As for `CC(=O)C1(C)CC2=C(CCCC2(C)C)CC1C` (centres undefined), the caspase-3 activation was 2.01%.

For the compound `CC(C=O)Cc1ccc(C(C)(C)C)cc1` (centres undefined), the caspase-3 activation is -0.395%.

`CCCCN(CCO)CCCC`: the caspase-3 activation was -0.886%.

On to `CC(O)CC(C)O` (centres undefined), for which the caspase-3 activation was -0.296%.

For the compound `OCCO`, the caspase-3 activation was 0.819%.

Regarding `CC(=O)OC(C)=O`, the caspase-3 activation was -0.384%.

Consider `NS(=O)(=O)O`, for which the caspase-3 activation was 1.35%.

On to `CCOC(=O)C(C)C(C)=O` (centres undefined), for which the caspase-3 activation was -0.825%.

In the case of `Cc1ccc(C)c([N+](=O)[O-])c1`, the caspase-3 activation is 0.434%.

`C=C(C)C(=O)OCCCCCCCCCC`: the caspase-3 activation is 2.37%.

Regarding `COC(=O)CCCC(=O)OC`, the caspase-3 activation is -0.162%.

Consider `c1ccc(Nc2ccccc2)cc1`, for which the caspase-3 activation was -0.415%.

On to `O=C(O)c1cc(Cl)cc(Cl)c1`, for which the caspase-3 activation is 1.27%.

`CC/C=C1/OC(=O)c2ccccc21`: the caspase-3 activation was 1.13%.

`Cc1ccco1`: the caspase-3 activation is -0.963%.

For the compound `NCCCCCCN`, the caspase-3 activation was -1.45%.

As to `BrC/C=C/CBr`, the caspase-3 activation was 2.1%.

In the case of `CC(=C/C=C/C(C)=C/C=C/C=C(C)/C=C/C=C(C)/C=C/C(=O)O)/C=C/C(=O)O`, the caspase-3 activation is -1.17%.

For `CCOC(C)(C)C`, the caspase-3 activation is 1.78%.

`O=C(O)c1cccc(Cl)c1Cl`: the caspase-3 activation is -1.27%.

For `COc1ccc(OC)cc1`, the caspase-3 activation is 0.282%.

With `Clc1cc(Cl)cc(Cl)c1`, the caspase-3 activation is 0.505%.

Consider `Cc1c(C(=O)O)cccc1[N+](=O)[O-]`, for which the caspase-3 activation is 1.44%.

In the case of `CCCCCCCCCCCCC1CO1` (centres undefined), the caspase-3 activation is 1.51%.

On to `COCCOC(=O)c1ccccc1C(=O)OCCOC`, for which the caspase-3 activation was 0.308%.

`CCCCCCCCC`: the caspase-3 activation was -2.1%.

The values above are taken from PubChem BioAssay (NCATS).
